Screens: PubChem BioAssay, The Scripps Research Institute Molecular Screening Center
The list is not random: actives were taken first. Their share in the collection is about 3.4%.
PAFAH1B3 inh: PAFAH1B3 enzyme inhibitors, primary screen, biochemical, fluorescence polarization, human; inhibition, % at 3.39 µM; hit rate 0.28% among 340,000; recombinant PAFAH1B3, FP-rhodamine probe;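 active = inhibition above the screen-wide average of all tested compounds plus 3 SD, cut at about 25% in these data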
Target sequence (Q15102 whole entry, looked up): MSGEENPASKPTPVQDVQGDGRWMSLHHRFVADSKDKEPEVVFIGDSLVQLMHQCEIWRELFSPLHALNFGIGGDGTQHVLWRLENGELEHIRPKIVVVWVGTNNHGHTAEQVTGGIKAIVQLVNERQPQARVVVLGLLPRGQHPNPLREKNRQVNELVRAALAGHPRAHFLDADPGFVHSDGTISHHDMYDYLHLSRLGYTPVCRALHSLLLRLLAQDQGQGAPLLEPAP
PAFAH1B2 inh: PAFAH1B2 enzyme inhibitors, primary screen, biochemical, fluorescence polarization, human; Platelet-activating factor acetylhydrolase IB subunit alpha2 (Homo sapiens), P68402; recombinant PAFAH1B2, FP-rhodamine activity probe; inhibition, % at 3.39 µM; hit rate 1.2% among 340,000;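 active = inhibition above the mean of all tested compounds plus 3 SD, cut at about 24% in these data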
Target sequence (P68402 whole entry, looked up): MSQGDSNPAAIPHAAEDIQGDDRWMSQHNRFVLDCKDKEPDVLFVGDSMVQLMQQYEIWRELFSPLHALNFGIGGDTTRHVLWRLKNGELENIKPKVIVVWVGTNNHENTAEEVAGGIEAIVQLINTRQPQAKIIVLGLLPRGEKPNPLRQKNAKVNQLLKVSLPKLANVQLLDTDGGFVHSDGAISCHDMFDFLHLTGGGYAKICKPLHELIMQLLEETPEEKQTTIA
PAFAH2 inh: PAFAH2 enzyme inhibitors, primary screen, biochemical, fluorescence polarization, human; Platelet-activating factor acetylhydrolase 2, cytoplasmic (Homo sapiens), Q99487; recombinant PAFAH2, FP-rhodamine activity probe; inhibition, % at 3.39 µM; hit rate 0.99% among 340,000;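 active = inhibition above the mean over all tested compounds plus 3 SD, cut at about 30% in these data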;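 note: inhibitors block probe labeling of enzyme so polarization drops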
pPAFAH FP inh: pPAFAH enzyme inhibitors, primary screen, biochemical, fluorescence polarization, human. Platelet-activating factor acetylhydrolase (Homo sapiens), Q13093. recombinant pPAFAH, FP-rhodamine probe fluorescence polarization. inhibition, % at 3.39 µM. hit rate 1.5% among 330,000;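 active = inhibition above the mean inhibition across the screen plus 3 SD, cut at about 25% in these data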;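 note: inhibitors block binding of the rhodamine activity-based probe so polarization drops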
PP5 primary: PP5 phosphatase inhibitors, primary screen, biochemical, fluorescence. inhibition, % at 6.7 µM. hit rate 0.18% among 320,000. Serine/threonine-protein phosphatase 5 (Homo sapiens), P53041. purified PP5c, OMFP substrate fluorescence. AID 1987, 2009;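 active = inhibition above the campaign's mean inhibition across all tested compounds plus 3 SD, cut at about 9.5% in these data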
PP1 counter: PP1-alpha phosphatase inhibitors, primary screen, counter-screen for PP5 inhibitor project, biochemical, fluorescence, OMFP substrate, single point; inhibition, % at 6.7 µM; purified PP1alpha; Serine/threonine-protein phosphatase PP1-alpha catalytic subunit (Homo sapiens), P62136; hit rate 0.9% among 320,000;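 active = inhibition above the mean inhibition of all tested compounds plus 3 SD, computed separately for each screening campaign, cut at about 15% in these data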
Large screens that a line does not name were inactive.

Cc1ccc(NC(=S)NC(NC(=O)c2ccco2)C(Cl)(Cl)Cl)cc1 (stereo not drawn)	none
O=C(CC(=O)Nc1ccc(F)cc1)Nc1ccc(F)cc1	none
c1ccc2cc(-c3cc4ccccn4c3)ccc2c1	pPAFAH FP inh 27.8
Cc1ccc(/C=C/C2=Cc3c(sc(NC(=O)CSc4n[nH]c(N)n4)c3C#N)C(C)(C)C2)o1	pPAFAH FP inh 57.7, PP1 counter 56.9 (no result: PAFAH1B3 inh, PAFAH1B2 inh, PAFAH2 inh)
Cc1ccccc1NS(=O)(=O)c1nnc(NC(=O)c2ccccc2F)s1	none
Cc1c(CC(=O)O)c(=O)oc2c(C)c3occ(-c4ccc(Br)cc4)c3cc12	PAFAH1B2 inh 28.9
CCCCN1C(=O)/C(=C/C=C2\Oc3ccccc3N2CC)SC1=S	none (no result: pPAFAH FP inh, PP5 primary, PP1 counter)
O=[N+]([O-])c1cc(-c2cnc3ccccc3n2)ccc1Oc1ccc(F)cc1	PAFAH1B2 inh 58
O=C(NNC(=O)c1cc2ccccc2cc1O)Nc1ccc(Br)cc1	pPAFAH FP inh 25.7
Cc1cc(C)c2c(CN3CCN(C/C=C/c4ccccc4)CC3)cc(=O)oc2c1	none
CNCc1c(C)nn(-c2ccccc2)c1C	none
COc1ccc(/C=N/NC(=O)c2ccc3ccccc3c2)cc1OS(=O)(=O)c1ccc(NC(C)=O)cc1	none
Cc1cc(=O)oc2cc(OCC(=O)N3CCN(C(=O)C4COc5ccccc5O4)CC3)ccc12 (stereo not drawn)	none
O=C(NCc1ccc2c(c1)OCO2)c1ccc(CS(=O)(=O)Cc2cccc(Cl)c2)o1	pPAFAH FP inh 25
CC(=O)c1ccccn1	none
CCN(CC(=O)Nc1ccccc1OC)C(=O)CSCC(=O)Nc1cccc(C)c1	none (no result: pPAFAH FP inh, PP5 primary, PP1 counter)
O=C(NCc1cccc(Cl)c1)C1CCCO1 (stereo not drawn)	none
N#Cc1c(N)nc2c(c1N)CC(=O)N2c1ccc(Cl)cc1	PAFAH1B2 inh 24
CN(Cc1cccs1)C(=O)CSc1nc(N)cc(N)n1	none
CCOC(=O)c1cccc(NC(=O)CC2Oc3ccccc3NC2=O)c1 (stereo not drawn)	none
Cc1ccc(CCNC(=O)C2CCC(=O)N2C2CCCC2)cc1 (stereo not drawn)	PAFAH1B2 inh 26.9
Cc1cc(SCC(=O)N/N=C/c2ccc(O)c(O)c2)nc2ccccc12	PAFAH2 inh 31.6, pPAFAH FP inh 27.5
COCCN1Cc2cccc(C(=O)Nc3ccc(S(=O)(=O)N4CCOCC4)cc3)c2C1=O	none
N#CCCNS(=O)(=O)c1ccc(C(=O)OCC(=O)Nc2ccc3c(c2)OCO3)cc1	none
CCc1ccc(Cc2cnc(NC(=O)C3=NCCN3)s2)cc1	PP1 counter 17.3
CC(C)OCCCNC(=O)CCc1nc(-c2ccccc2)no1	none
COc1ccccc1Nc1ccc(NS(=O)(=O)c2ccc(C(C)=O)cc2)cc1	pPAFAH FP inh 33.7
Cc1ccc(S(=O)(=O)CCN2CCN(c3ccccc3)CC2)cc1	none
O=C(NCc1ccc2c(c1)OCO2)c1ccc(CSCc2ccc(Cl)cc2)o1	PAFAH1B2 inh 26
Cc1ccc(SCC(=O)NC(C)c2ccccc2)cc1 (stereo not drawn)	PAFAH1B2 inh 34.4
COc1ccc(CN(C(=O)Cn2nnc3ccccc32)C(C(=O)NC(C)(C)C)c2ccco2)cc1 (stereo not drawn)	none
CN(CC(=O)Nc1ccccc1C(F)(F)F)C(=O)CSc1nnnn1C	none
